An excerpt weighted towards active compounds, which were near 5.7% of everything screened.
ssDAF12 agonist = S. stercoralis DAF-12 nuclear receptor activators, primary screen, cell-based, luminescence, HEK293, GRIP1 co-expression, lit1-tk-luc | Nuclear hormone receptor DAF-12 (Strongyloides stercoralis) | HEK293 ssDAF-12/GRIP1 lit1-tk-luc reporter; % of 3 µM dafachronic acid response | activation, % at 6.8 µM | 370,000 compounds, 1% hits;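 active = activation above the mean over all tested compounds plus 3 SD, cut at about 0.9% in these data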;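 also: 0% = DMSO-only wells and 100% = 3 µM delta7-dafachronic acid wells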
DAX1 inh-1 = DAX1 (NR0B1) inhibitors on StAR promoter, primary screen, cell-based, luminescence, SF-1 (NR5A1), full-length DAX-1. HEK293T StAR-luciferase reporter, SF-1/DAX-1 repression relief. inhibition, % at 6.8 µM. 370,000 compounds, 1.1% hits. AID 652010, 2013;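 active = inhibition above the mean over all tested compounds plus 3 SD, cut at about 3.6% in these data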;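 also: 0% = DAX-1 cells with DMSO and 100% = cells lacking DAX-1 with DMSO; higher inhibition means more luminescence from relief of DAX-1 repression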
DAX1 inh-2 = DAX1 (NR0B1) inhibitors, primary screen, cell-based, HEK293, Gal4-DAX1, luciferase luminescence. HEK293 Gal4-DAX1 luciferase reporter. inhibition, % at 6.75 µM. 340,000 compounds, 0.99% hits;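 active = inhibition above the mean over all tested compounds plus 3 SD, cut at about 4.2% in these data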;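 also: 0% = DAX1-transfected cells with DMSO and 100% = empty-vector control cells with DMSO; inhibition shows as a rise in luminescence from relieved DAX1 repression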
Target sequence (P51843 207-470 limits assumed): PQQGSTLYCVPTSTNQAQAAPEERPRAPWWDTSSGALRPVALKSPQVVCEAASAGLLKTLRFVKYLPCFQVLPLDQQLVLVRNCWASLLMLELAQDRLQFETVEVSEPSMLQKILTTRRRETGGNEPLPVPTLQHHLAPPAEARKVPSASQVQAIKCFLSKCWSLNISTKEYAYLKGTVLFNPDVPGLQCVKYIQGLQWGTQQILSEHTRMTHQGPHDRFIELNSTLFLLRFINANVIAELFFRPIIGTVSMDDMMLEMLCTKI
hgDAF12 agonist = H. glycines DAF-12 receptor agonists, primary screen, cell-based, luminescence, HEK293, GAL4 fusion, UAS-luciferase | activation, % at 6.8 µM | 370,000 compounds, 1.8% hits | Nuclear hormone receptor DAF-12 (Heterodera glycines), GAL4 fusion | HEK293 GAL4-hgDAF12 UAS-luciferase reporter, agonist luminescence; normalized to butyrate control | AID 687014, 2013;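 active = activation above a cutoff set at the mean of all screened compounds plus 3 SD, cut at about 10% in these data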;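 also: 0% = DMSO wells and 100% = sodium butyrate wells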
AHR activator = AHR activators, primary screen, cell-based, luminescence, luciferase reporter, human. AID 2796, 2010. Aryl hydrocarbon receptor (Homo sapiens), P35869. AHR-responsive luciferase reporter cells. activation, % at 5 µM. 320,000 compounds, 2.5% hits; in the data active = activation above about 47%;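 also: 0% = vehicle wells and 100% = reference agonist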
hcDAF-12 act = H. contortus DAF-12 nuclear receptor activators, primary screen, cell-based, luminescence, HEK293, lit1-tk-luc reporter; HEK293 hcDAF-12 lit1-tk-luc reporter; 0% DMSO, 100% Δ7-dafachronic acid; activation, % at 6.8 µM; 370,000 compounds, 1.4% hits; AID 652067, 2013;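 active = activation above the mean of all tested compounds plus 3 SD, cut at about 5.5% in these data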;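 also: 100% = response to 3 µM Δ7-dafachronic acid high control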
Numbers without * were called inactive.

Screening O=c1c2ccccc2c(C=Nc2cccc(O)c2)c(O)n1-c1ccc2c(c1)OCO2 returned ssDAF12 agonist -1.7, DAX1 inh-1 -0.5, DAX1 inh-2 -2.0, hgDAF12 agonist -2.5, AHR activator -3.8 and hcDAF-12 act -1.8.
CCc1cc(C(=O)NNC(=O)c2csc(N3CCOCC3)n2)sc1C was read as ssDAF12 agonist -1.2, DAX1 inh-1 0.0, DAX1 inh-2 3.4, hgDAF12 agonist -1.9 and hcDAF-12 act 0.3.
For C=CCNC(=S)Nc1cccc([N+](=O)[O-])c1 the results were ssDAF12 agonist -0.9, DAX1 inh-1 -0.5, DAX1 inh-2 -0.4, hgDAF12 agonist -1.3, AHR activator 3.6 and hcDAF-12 act 0.2.
`CC1CCN(S(=O)(=O)N2CCCC(C(=O)NCc3ccc(F)cc3)C2)CC1` (configuration not stated) gave ssDAF12 agonist -1.3, DAX1 inh-1 -1.1, DAX1 inh-2 0.2, hgDAF12 agonist -0.2, AHR activator 1.2 and hcDAF-12 act -3.2.
Screening Cc1ccc2nc(SC(C)C(=O)N3CCCCC3)[nH]c2c1 (configuration not stated) returned ssDAF12 agonist 1.8*, DAX1 inh-1 0.5, DAX1 inh-2 1.2, hgDAF12 agonist 4.2, AHR activator 42.8 and hcDAF-12 act 1.2.
Screening COC(=O)CSc1nc2ccc(C)cc2[nH]1 returned ssDAF12 agonist -0.9, DAX1 inh-1 0.6, DAX1 inh-2 1.1, hgDAF12 agonist -0.5, AHR activator 28.6 and hcDAF-12 act 1.8.
For COc1ccccc1-n1nnnc1SCc1ccccc1 the results were ssDAF12 agonist -1.4, DAX1 inh-1 -0.9, DAX1 inh-2 -1.1, hgDAF12 agonist 1.6, AHR activator 0.8 and hcDAF-12 act -1.2.
O=C(Cn1c(=S)[nH]c2ncccc2c1=O)NCCc1ccccc1 was read as ssDAF12 agonist -1.4, DAX1 inh-1 0.8, hgDAF12 agonist 1.9, AHR activator 56.9* and hcDAF-12 act -1.7.
`C/C(Cn1cnc([N+](=O)[O-])n1)=N\NC(=O)c1cccc(F)c1` gave ssDAF12 agonist 0.8, DAX1 inh-1 -0.3, DAX1 inh-2 1.8, hgDAF12 agonist 10.8*, AHR activator 6.8 and hcDAF-12 act 1.9.
For Cc1ccc2[nH]c(O)c(N=Nc3ccccc3C)c2c1 the results were ssDAF12 agonist -0.1, DAX1 inh-1 -0.2, DAX1 inh-2 -0.9, hgDAF12 agonist -1.3, AHR activator 14.6 and hcDAF-12 act 4.3.
For CC(Oc1ccccc1Cl)C(=O)N(Cc1ccco1)C1CCS(=O)(=O)C1 (configuration not stated) the results were ssDAF12 agonist 1.6*, DAX1 inh-1 0.7, DAX1 inh-2 -1.7, hgDAF12 agonist -2.3, AHR activator 0.8 and hcDAF-12 act -0.6.
O=C1C=C(c2cc(Cl)cc(Cl)c2)C[C@@H](c2ccc3c(c2)OCO3)C1 was read as ssDAF12 agonist -0.7, DAX1 inh-1 0.1, DAX1 inh-2 0.9, hgDAF12 agonist 0.3, AHR activator 29.8 and hcDAF-12 act -0.1.
For Cc1ccccc1-n1nnnc1SCC(C)C the results were ssDAF12 agonist -1.4, DAX1 inh-1 -0.2, DAX1 inh-2 0.1, hgDAF12 agonist 2.7, AHR activator 1.4 and hcDAF-12 act 0.1.
Cc1cc(NC(=O)CN2C(=O)S/C(=C\c3ccccc3)C2=O)no1 was read as ssDAF12 agonist -1.3, DAX1 inh-1 0.1, DAX1 inh-2 0.5, hgDAF12 agonist 2.0, AHR activator -1.6 and hcDAF-12 act -2.2.
`COc1cccc(OCc2cc(/C=N/NC(=O)c3ccn[nH]3)ccc2OC)c1` gave ssDAF12 agonist -0.8, DAX1 inh-1 0.0, DAX1 inh-2 2.0, hgDAF12 agonist 4.7, AHR activator 63.0* and hcDAF-12 act -0.2.
Screening Cc1nc(Cl)sc1C(=O)Nc1ccc(Cl)cc1 returned ssDAF12 agonist -2.1, DAX1 inh-1 -0.1, DAX1 inh-2 -0.2, hgDAF12 agonist 4.1, AHR activator 92.7* and hcDAF-12 act -2.4.
Screening CCOc1ccc(NC(=O)c2ccc(CN3CCc4ccccc4C3)cc2)cc1 returned ssDAF12 agonist -1.8, DAX1 inh-1 -1.3, DAX1 inh-2 -4.3, hgDAF12 agonist -7.3, AHR activator 1.4 and hcDAF-12 act -3.8.
Cc1ccc(NC(=O)c2ccc(OC(=O)COc3ccc(Cl)c(C)c3)cc2)cc1 was read as ssDAF12 agonist -0.5, DAX1 inh-1 2.7, DAX1 inh-2 1.2, hgDAF12 agonist 12.8*, AHR activator 16.4 and hcDAF-12 act 3.9.
For CN(CCc1ccccn1)C(=O)Nc1ccc(C(C)(C)C)cc1 the results were ssDAF12 agonist -0.5, DAX1 inh-1 -0.1, DAX1 inh-2 3.9, hgDAF12 agonist 0.5, AHR activator 4.0 and hcDAF-12 act 1.4.
Screening COc1ccccc1-c1noc(-c2ccccc2C(=O)NCc2ccco2)n1 returned ssDAF12 agonist -1.7, DAX1 inh-1 -1.4, DAX1 inh-2 0.5, hgDAF12 agonist -3.0, AHR activator 49.5* and hcDAF-12 act 0.7.
CC(=O)c1ccc(NC(=O)Nc2ccc3c(c2)nc(C)n3C)cc1 was read as ssDAF12 agonist -0.6, DAX1 inh-1 4.0*, DAX1 inh-2 0.4, hgDAF12 agonist 8.9, AHR activator -5.1 and hcDAF-12 act 1.7.
`CCOC(=O)c1cn2nc(N3CCCC3)ccc2n1` gave ssDAF12 agonist 0.1, DAX1 inh-1 2.5, DAX1 inh-2 -2.5, hgDAF12 agonist 10.1, AHR activator -5.3 and hcDAF-12 act 6.0*.
`O=C(Nc1nnc(Cc2ccc([N+](=O)[O-])cc2)s1)c1ccc2c(c1)OCO2` gave ssDAF12 agonist -1.8, DAX1 inh-1 0.0, DAX1 inh-2 -0.6, hgDAF12 agonist 5.7, AHR activator 54.9* and hcDAF-12 act 1.2.
For NC(=O)c1ccsc1NC(=O)COC(=O)c1cccnc1Cl the results were ssDAF12 agonist -0.4, DAX1 inh-1 1.2, DAX1 inh-2 -0.3, hgDAF12 agonist 10.7*, AHR activator -0.4 and hcDAF-12 act 1.0.
`O=C(O)CSc1cc(NS(=O)(=O)c2ccc(Cl)cc2)c2ccccc2c1O` gave ssDAF12 agonist 0.5, DAX1 inh-1 -0.9, DAX1 inh-2 -1.4, hgDAF12 agonist 1.1, AHR activator 49.6* and hcDAF-12 act 1.6.
Screening C=CCSc1nnc2c(n1)[nH]c1c(C)cccc12 returned ssDAF12 agonist -1.2, DAX1 inh-1 0.7, DAX1 inh-2 -0.5, hgDAF12 agonist 4.5, AHR activator 64.5* and hcDAF-12 act 0.8.
N#C/C(=C(/O)c1ccc(C(=O)c2ccccc2)cc1)c1nc2ccccc2[nH]1 was read as ssDAF12 agonist -1.9, DAX1 inh-1 -0.6, DAX1 inh-2 0.1, hgDAF12 agonist 0.8, AHR activator 2.1 and hcDAF-12 act -0.9.

Screening results from PubChem BioAssay.
